{"source": "PubChem BioAssay (EPA / NIEHS)", "key": {"[1]": {"read-out": "E-selectin (Homo sapiens) (UniProt P16581)", "assay": "BSK_SAg_Eselectin: BioMAP Diversity Plus: SAg Assay for Eselectin Biomarker Activity (AID 2283091)", "settings": "primary human HUVEC with PBMC; actives raise or lower the signal", "in_short": "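Human umbilical vein endothelial cells co-cultured with peripheral blood mononuclear cells, SAg system. E-selectin is measured by ELISA 24 h after dosing and fitted bidirectionally against DMSO. Cytotoxicity is checked by SRB staining of parallel cultures.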"}, "[2]": {"read-out": "Monokine induced gamma interferon (MIG), CXCL9 (gene 4283)", "assay": "BSK_SAg_MIG: BioMAP Diversity Plus: SAg Assay for Monokine induced gamma interferon (MIG) Biomarker Activity (AID 2283092)", "settings": "primary human HUVEC with PBMC; actives raise or lower the signal", "in_short": "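Values reflect bidirectional fitting of ELISA-measured MIG against DMSO vehicle, taken 24 h after dosing of a co-culture of human umbilical vein endothelial cells and peripheral blood mononuclear cells.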"}, "[3]": {"assay": "BSK_SAg_PBMCCytotoxicity: PBMC Cytotoxicity Assessment in the BioMAP Diversity Plus: SAg Assay (AID 2283093);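 further: fitted both ways against DMSO so a hit may be loss or gain of signal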", "settings": "primary human HUVEC with PBMC", "in_short": "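Human umbilical vein endothelial cells co-cultured with PBMC; PBMC (75,000/well) pre-treated with compound 1 h, then activated with SEB and TSST-1 (20 ng/mL final each) for 90 h. Alamar Blue added 6 h, fluorescence 546/580 nm; bidirectional fit versus DMSO.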"}, "[4]": {"read-out": "Interleukin-8 (IL8), CXCL8 (gene 3576)", "assay": "BSK_SAg_IL8: BioMAP Diversity Plus: SAg Assay for Interleukin-8 (IL8) Biomarker Activity (AID 2283094)", "settings": "primary human HUVEC with PBMC; actives raise or lower the signal", "in_short": "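Human umbilical vein endothelial cells co-cultured with PBMC, stimulated with superantigen; IL-8 measured by ELISA 24 h after chemical dosing. Bidirectional fitting versus DMSO; SRB staining in parallel cultures tracks cytotoxicity.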"}, "[5]": {"assay": "BSK_SAg_Proliferation: Cell Proliferation Assessment in the BioMAP Diversity Plus: SAg Assay (AID 2283095)", "settings": "primary human HUVEC with PBMC", "in_short": "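Human umbilical vein endothelial cells co-cultured with PBMC; sulforhodamine B total-protein staining (0.1% SRB after 10% TCA fixation, absorbance 560 nm) at 96 h in sub-confluent culture. Fitted bidirectionally against DMSO.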"}, "[6]": {"assay": "BSK_SAg_SRB: Viability Assessment in the BioMAP Diversity Plus: SAg Assay (AID 2283096);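 further: cells read one day after compound addition; hits may be either gain or loss of signal compared with DMSO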", "settings": "primary human HUVEC with PBMC", "in_short": "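Endothelial/PBMC primary human co-culture; compound 24 h; fix 10% TCA, stain 0.1% SRB, A560; protein content as cytotoxicity proxy; bidirectional curve fit, DMSO = baseline.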"}, "[7]": {"biological_target": "Cytochrome P450 2C19 (Homo sapiens) (UniProt P33261)", "assay": "NVS_ADME_hCYP2C19: NovaScreen (NVS) CYP450-related Enzyme Activity (ADME) Assay for human CYP2C19 (AID 2283113; active means hit-call score of the fitted dose curve at least 0.9, where 1 is the maximum;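 on AC50: potency for inhibition seen as loss of fluorescent signal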)", "in_short": "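Cell-free recombinant human CYP2C19 from insect cells, fluorescent substrate; activity read by fluorescence intensity 1 h after dosing. Primary screen in duplicate at 10 uM; actives retested in concentration series. Signal loss versus acetonitrile negative control.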"}, "[8]": {"biological_target": "human CYP1A2, CYP1A2 (gene 1544) (UniProt P05177)", "sequence (P05177 whole entry, looked up)": "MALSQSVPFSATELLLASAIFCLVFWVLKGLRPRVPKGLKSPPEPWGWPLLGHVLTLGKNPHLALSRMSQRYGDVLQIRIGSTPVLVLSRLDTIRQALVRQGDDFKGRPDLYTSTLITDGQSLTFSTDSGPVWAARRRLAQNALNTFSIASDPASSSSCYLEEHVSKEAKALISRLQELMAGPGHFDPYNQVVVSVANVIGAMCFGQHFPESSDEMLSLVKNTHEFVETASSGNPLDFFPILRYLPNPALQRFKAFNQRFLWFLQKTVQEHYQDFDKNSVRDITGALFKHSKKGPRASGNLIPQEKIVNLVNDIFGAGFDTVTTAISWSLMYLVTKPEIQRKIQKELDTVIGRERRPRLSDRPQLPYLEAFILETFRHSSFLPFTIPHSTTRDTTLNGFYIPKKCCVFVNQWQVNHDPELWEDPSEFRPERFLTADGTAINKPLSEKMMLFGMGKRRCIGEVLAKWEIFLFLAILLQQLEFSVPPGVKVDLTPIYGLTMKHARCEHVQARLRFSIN", "assay": "NVS_ADME_hCYP1A2: NovaScreen (NVS) CYP450-related Enzyme Activity (ADME) Assay for human CYP1A2 (AID 2283102; active means hit-call score of the fitted dose curve at least 0.9, where 1 is the maximum)", "in_short": "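Recombinant human CYP1A2 from insect cells, cell-free, fluorogenic substrate; read 0.5 h after dosing with loss of fluorescence signal indicating inhibition. Primary screen in duplicate at 10 uM, acetonitrile as negative control.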"}, "[9]": {"biological_target": "human Caspase 5 (CASP5), CASP5 (gene 838) (UniProt P51878)", "sequence (P51878 whole entry, looked up)": "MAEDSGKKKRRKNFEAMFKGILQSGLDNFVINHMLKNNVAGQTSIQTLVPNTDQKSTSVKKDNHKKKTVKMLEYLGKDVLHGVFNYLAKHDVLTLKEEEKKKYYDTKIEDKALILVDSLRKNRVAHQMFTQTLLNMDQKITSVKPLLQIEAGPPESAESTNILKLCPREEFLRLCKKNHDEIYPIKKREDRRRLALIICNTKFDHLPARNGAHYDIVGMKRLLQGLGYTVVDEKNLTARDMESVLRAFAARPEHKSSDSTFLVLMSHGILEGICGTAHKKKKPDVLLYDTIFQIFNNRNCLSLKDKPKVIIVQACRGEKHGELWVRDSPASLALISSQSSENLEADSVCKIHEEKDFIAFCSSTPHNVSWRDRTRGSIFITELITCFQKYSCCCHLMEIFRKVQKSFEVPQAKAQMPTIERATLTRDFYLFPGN", "assay": "NVS_ENZ_hCASP5: NovaScreen (NVS) Enzymatic Assay for human Caspase 5 (CASP5) (AID 2283137; active means hit-call score of the fitted dose curve at least 0.9, where 1 is the maximum)", "in_short": "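Recombinant human caspase 5 expressed in E. coli, fluorogenic substrate, fluorescence read 2 h after dosing. Single-point 25 uM duplicate screen, then concentration-response to maximum 50 uM for actives; DMSO baseline.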"}, "[10]": {"biological_target": "human CYP2B6, CYP2B6 (gene 1555) (UniProt P20813)", "sequence (P20813 whole entry, looked up)": "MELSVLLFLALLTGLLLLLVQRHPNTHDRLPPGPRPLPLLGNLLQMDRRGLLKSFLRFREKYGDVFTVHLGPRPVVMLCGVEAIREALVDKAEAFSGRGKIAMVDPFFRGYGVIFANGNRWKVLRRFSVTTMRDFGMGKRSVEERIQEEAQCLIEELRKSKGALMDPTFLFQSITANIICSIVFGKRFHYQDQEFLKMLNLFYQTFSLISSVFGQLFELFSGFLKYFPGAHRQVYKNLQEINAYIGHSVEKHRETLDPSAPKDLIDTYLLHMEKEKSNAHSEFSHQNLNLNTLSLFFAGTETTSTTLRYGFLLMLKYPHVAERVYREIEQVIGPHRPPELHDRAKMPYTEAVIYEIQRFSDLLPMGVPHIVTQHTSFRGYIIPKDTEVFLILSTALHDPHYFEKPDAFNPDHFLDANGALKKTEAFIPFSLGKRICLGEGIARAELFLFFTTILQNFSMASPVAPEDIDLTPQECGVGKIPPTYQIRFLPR", "assay": "NVS_ADME_hCYP2B6: NovaScreen (NVS) CYP450-related Enzyme Activity (ADME) Assay for human CYP2B6 (AID 2283101; active means hit-call score of the fitted dose curve at least 0.9, where 1 is the maximum)", "in_short": "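Compounds were first screened in duplicate at 10 uM against recombinant enzyme, with the fluorescent product measured after 1 hour. Active compounds were retested over a concentration series. Loss of fluorescence versus acetonitrile control was scored as reduced enzyme activity.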"}, "[11]": {"biological_target": "human CYP2D6, CYP2D6 (gene 1565) (UniProt P10635)", "sequence (P10635 whole entry, looked up)": "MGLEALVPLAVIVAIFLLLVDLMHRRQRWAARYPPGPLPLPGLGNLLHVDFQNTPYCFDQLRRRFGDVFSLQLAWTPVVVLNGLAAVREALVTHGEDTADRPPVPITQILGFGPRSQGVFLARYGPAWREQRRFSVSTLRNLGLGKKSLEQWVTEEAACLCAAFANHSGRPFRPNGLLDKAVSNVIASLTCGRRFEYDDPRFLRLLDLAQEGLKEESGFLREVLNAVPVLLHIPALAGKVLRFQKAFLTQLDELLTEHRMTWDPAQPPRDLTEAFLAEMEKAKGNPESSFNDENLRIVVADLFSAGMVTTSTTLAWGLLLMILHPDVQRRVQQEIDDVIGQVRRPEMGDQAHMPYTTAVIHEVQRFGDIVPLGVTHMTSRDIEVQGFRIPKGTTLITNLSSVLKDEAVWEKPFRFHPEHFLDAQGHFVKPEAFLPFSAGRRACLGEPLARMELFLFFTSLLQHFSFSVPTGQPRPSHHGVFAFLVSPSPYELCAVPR", "assay": "NVS_ADME_hCYP2D6: NovaScreen (NVS) CYP450-related Enzyme Activity (ADME) Assay for human CYP2D6 (AID 2283107; active means hit-call score of the fitted dose curve at least 0.9, where 1 is the maximum)", "in_short": "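Cell-free assay using recombinant human CYP2D6 expressed in insect cells, with a fluorogenic substrate read after 1 h. Primary screen in duplicate at 10 uM; actives followed up in concentration series. Loss of signal fitted relative to acetonitrile.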"}, "[12]": {"biological_target": "Cytochrome P450 3A4 (Homo sapiens) (UniProt P08684)", "sequence (P08684 whole entry, looked up)": "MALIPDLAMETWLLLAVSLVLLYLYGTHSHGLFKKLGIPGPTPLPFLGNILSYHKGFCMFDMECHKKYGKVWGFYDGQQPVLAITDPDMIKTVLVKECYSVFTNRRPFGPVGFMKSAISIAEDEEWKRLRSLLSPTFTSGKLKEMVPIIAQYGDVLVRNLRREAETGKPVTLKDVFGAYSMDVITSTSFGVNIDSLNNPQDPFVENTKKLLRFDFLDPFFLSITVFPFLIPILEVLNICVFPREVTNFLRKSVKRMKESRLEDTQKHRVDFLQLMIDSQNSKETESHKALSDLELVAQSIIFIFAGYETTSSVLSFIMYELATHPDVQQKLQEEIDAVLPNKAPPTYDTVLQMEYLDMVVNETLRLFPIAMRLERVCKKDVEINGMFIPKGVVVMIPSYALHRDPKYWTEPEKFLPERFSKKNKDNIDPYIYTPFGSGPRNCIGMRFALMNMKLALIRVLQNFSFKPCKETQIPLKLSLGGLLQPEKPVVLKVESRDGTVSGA", "assay": "NVS_ADME_hCYP3A4: NovaScreen (NVS) CYP450-related Enzyme Activity (ADME) Assay for human CYP3A4 (AID 2283110; active means hit-call score of the fitted dose curve at least 0.9, where 1 is the maximum)", "in_short": "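Cell-free assay using insect-cell-expressed human CYP3A4 with a fluorogenic substrate; fluorescence intensity was read 0.33 hour after dosing. Loss of signal relative to acetonitrile vehicle indicated inhibition. Primary single-concentration screen at 10 uM, in duplicate, then concentration series.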"}, "[13]": {"biological_target": "human Acid Phosphatase 1 (ACP1), ACP1 (gene 52) (UniProt P24666)", "sequence (P24666 whole entry, looked up)": "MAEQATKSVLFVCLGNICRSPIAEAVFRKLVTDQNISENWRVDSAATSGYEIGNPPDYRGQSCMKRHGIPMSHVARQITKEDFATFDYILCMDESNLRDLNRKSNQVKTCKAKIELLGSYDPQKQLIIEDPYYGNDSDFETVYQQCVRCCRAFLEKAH", "assay": "NVS_ENZ_hACP1: NovaScreen (NVS) Enzymatic Assay for human Acid Phosphatase 1 (ACP1) (AID 2283136; active means hit-call score of the fitted dose curve at least 0.9, where 1 is the maximum)", "in_short": "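Recombinant enzyme expressed in Sf9 cells, tested cell-free; activity read by fluorescence with electrophoretic mobility shift separation of substrate and product, 1.5 h after dosing. Primary screen in duplicate at 25 uM, actives then run in concentration series; loss of signal versus DMSO.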"}}, "note": "Results filed as inconclusive are left out. The source made the active and inactive calls. How the source made its calls, unless noted: active means hit-call score of the fitted dose curve at least 0.9, where 1 is the maximum; inactive means score below 0.9.", "data": [{"molecule": "CN1CCN(Cc2cc(-c3ccc4[nH]c(=O)oc4c3)co2)[C@@H](c2ccc(F)cc2)C1", "values": [{"measurement": "AC50", "setting": "[1]", "value": "11.2 µM (active)"}, {"measurement": "outcome", "setting": "[2]", "value": "inactive"}, {"measurement": "AC50", "setting": "[3]", "value": "28.1 µM (active)"}, {"measurement": "AC50", "setting": "[4]", "value": "9.71 µM (active)"}, {"measurement": "AC50", "setting": "[5]", "value": "30.7 µM (active)"}, {"measurement": "outcome", "setting": "[6]", "value": "inactive"}, {"measurement": "outcome", "setting": "[7]", "value": "inactive"}]}, {"molecule": "Cc1ccc(C(C)C)c(O)c1", "values": [{"measurement": "outcome", "setting": "[1]", "value": "inactive"}, {"measurement": "outcome", "setting": "[2]", "value": "inactive"}, {"measurement": "outcome", "setting": "[3]", "value": "inactive"}, {"measurement": "outcome", "setting": "[5]", "value": "inactive"}, {"measurement": "outcome", "setting": "[6]", "value": "inactive"}]}, {"molecule": "CC1(C)CC(N=C=O)CC(C)(CN=C=O)C1", "note": "(stereo not drawn)", "values": [{"measurement": "outcome", "setting": "[1]", "value": "inactive"}, {"measurement": "outcome", "setting": "[2]", "value": "inactive"}, {"measurement": "outcome", "setting": "[3]", "value": "inactive"}, {"measurement": "outcome", "setting": "[4]", "value": "inactive"}, {"measurement": "outcome", "setting": "[5]", "value": "inactive"}, {"measurement": "outcome", "setting": "[6]", "value": "inactive"}, {"measurement": "outcome", "setting": "[8]", "value": "inactive"}, {"measurement": "outcome", "setting": "[9]", "value": "inactive"}]}, {"molecule": "CNCc1cc(F)ccc1Oc1ccc(Cl)c(Cl)c1", "values": [{"measurement": "AC50", "setting": "[1]", "value": "20 µM (active)"}, {"measurement": "outcome", "setting": "[2]", "value": "inactive"}, {"measurement": "AC50", "setting": "[3]", "value": "25.7 µM (active)"}, {"measurement": "AC50", "setting": "[5]", "value": "26.1 µM (active)"}, {"measurement": "outcome", "setting": "[6]", "value": "inactive"}, {"measurement": "AC50", "setting": "[7]", "value": "1.11 µM (active)"}]}, {"molecule": "Oc1ccc2c(c1)OC[C@@H](N1CCC(O)(c3ccc(F)cc3)CC1)[C@H]2O", "values": [{"measurement": "outcome", "setting": "[1]", "value": "inactive"}, {"measurement": "outcome", "setting": "[2]", "value": "inactive"}, {"measurement": "outcome", "setting": "[3]", "value": "inactive"}, {"measurement": "outcome", "setting": "[5]", "value": "inactive"}, {"measurement": "outcome", "setting": "[6]", "value": "inactive"}, {"measurement": "AC50", "setting": "[10]", "value": "6.22 µM (active)"}, {"measurement": "outcome", "setting": "[8]", "value": "inactive"}, {"measurement": "outcome", "setting": "[11]", "value": "inactive"}, {"measurement": "AC50", "setting": "[7]", "value": "7.71 µM (active)"}]}, {"molecule": "Cc1cccc(C)c1O", "values": [{"measurement": "outcome", "setting": "[1]", "value": "inactive"}, {"measurement": "outcome", "setting": "[2]", "value": "inactive"}, {"measurement": "outcome", "setting": "[3]", "value": "inactive"}, {"measurement": "outcome", "setting": "[4]", "value": "inactive"}, {"measurement": "outcome", "setting": "[5]", "value": "inactive"}, {"measurement": "outcome", "setting": "[6]", "value": "inactive"}]}, {"molecule": "COc1ccc2c(c1)c(CC(=O)O)c(C)n2C(=O)c1ccc(Cl)cc1", "values": [{"measurement": "outcome", "setting": "[1]", "value": "inactive"}, {"measurement": "outcome", "setting": "[2]", "value": "inactive"}, {"measurement": "outcome", "setting": "[3]", "value": "inactive"}, {"measurement": "outcome", "setting": "[5]", "value": "inactive"}, {"measurement": "outcome", "setting": "[6]", "value": "inactive"}, {"measurement": "outcome", "setting": "[10]", "value": "inactive"}, {"measurement": "AC50", "setting": "[12]", "value": "10 µM (active)"}]}, {"molecule": "Oc1ccc2ccccc2c1N=Nc1ccccc1", "values": [{"measurement": "AC50", "setting": "[1]", "value": "4.27 µM (active)"}, {"measurement": "outcome", "setting": "[2]", "value": "inactive"}, {"measurement": "outcome", "setting": "[3]", "value": "inactive"}, {"measurement": "AC50", "setting": "[5]", "value": "12.2 µM (active)"}, {"measurement": "outcome", "setting": "[6]", "value": "inactive"}]}, {"molecule": "Nc1ccccc1N", "values": [{"measurement": "outcome", "setting": "[1]", "value": "inactive"}, {"measurement": "outcome", "setting": "[2]", "value": "inactive"}, {"measurement": "outcome", "setting": "[3]", "value": "inactive"}, {"measurement": "outcome", "setting": "[4]", "value": "inactive"}, {"measurement": "outcome", "setting": "[5]", "value": "inactive"}, {"measurement": "outcome", "setting": "[6]", "value": "inactive"}]}, {"molecule": "O=C(O)Cc1ccccc1Nc1c(Cl)cccc1Cl", "values": [{"measurement": "outcome", "setting": "[1]", "value": "inactive"}, {"measurement": "outcome", "setting": "[2]", "value": "inactive"}, {"measurement": "outcome", "setting": "[3]", "value": "inactive"}, {"measurement": "outcome", "setting": "[4]", "value": "inactive"}, {"measurement": "AC50", "setting": "[5]", "value": "15.6 µM (active)"}, {"measurement": "outcome", "setting": "[6]", "value": "inactive"}, {"measurement": "outcome", "setting": "[8]", "value": "inactive"}, {"measurement": "outcome", "setting": "[11]", "value": "inactive"}, {"measurement": "outcome", "setting": "[13]", "value": "inactive"}]}, {"molecule": "NC(=O)Cn1c(=O)cc(CCN2CCN(c3nccc4sccc34)CC2)c2ccc(F)cc21", "values": [{"measurement": "outcome", "setting": "[1]", "value": "inactive"}, {"measurement": "outcome", "setting": "[2]", "value": "inactive"}, {"measurement": "outcome", "setting": "[3]", "value": "inactive"}, {"measurement": "outcome", "setting": "[5]", "value": "inactive"}, {"measurement": "outcome", "setting": "[6]", "value": "inactive"}]}, {"molecule": "O=[N+]([O-])C(CO)(CO)CO", "values": [{"measurement": "outcome", "setting": "[1]", "value": "inactive"}, {"measurement": "outcome", "setting": "[2]", "value": "inactive"}, {"measurement": "outcome", "setting": "[3]", "value": "inactive"}, {"measurement": "AC50", "setting": "[5]", "value": "17.8 µM (active)"}, {"measurement": "outcome", "setting": "[6]", "value": "inactive"}]}]}
